According to PubChem BioAssay:
Several values for one entry are separate records, joined by “and”; a condition that tells them apart may be missing. Identical values can stand only once. Activity calls are given as the source filed them.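 Rule for the calls, unless noted: active = thallium flux through the channel raised or lowered by more than 3 SD from vehicle-only wells, actives on both sides; inactive = the rest.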

How the values were obtained:
[1] = test system: Hepatitis C virus NS3 helicase; assay: blockers of NS3h binding to DNA – biochemical, fluorescence polarization, NIH Clinical Collection, primary screen (AID 743270; call rule not given here); settings: NS3 helicase binding to Cy5-dT15 DNA, stronger effect = higher value, concentration not given here
[2] = target: Single-stranded DNA-binding protein (Escherichia coli (strain K12)) (UniProt P0AGE0); assay: SSB-ssDNA binding inhibitors – biochemical, fluorescence polarization, NIH Clinical Collection, counter-screen for HCV NS3 helicase inhibitor project (AID 743271; in the data active = inhibition above about 28%); settings: E. coli SSB-DNA binding, stronger effect = higher value, concentration not given here
[3] = compounds distorting NS3 helicase fluorescence signal – biochemical, NIH Clinical Collection, artefact control for HCV NS3 helicase inhibitor project (AID 743272; call rule not given here;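 note: HCV NS3 helicase with a Cy5 labelled single stranded DNA probe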); settings: fluorescence interference counterscreen, HCV NS3 helicase assay; stronger effect = lower value
[4] = Wnt pathway potentiators raising nuclear beta-catenin – imaging, WNT3A-conditioned medium, mouse C2C12, NPC library, primary screen (AID 1117326; in the data active = nuclear beta-catenin stimulation mostly above about 4.2%, no sharp cut-off; inactive = mostly below about 10%); settings: stronger effect = higher value
[5] = stimulators of insulin release from INS-1E, primary screen, cell-based, 5 mM glucose, NPC library (AID 1117329;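 active = compound raises insulin release from rat beta cells at 5 mM glucose, no numeric limit stated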); settings: rat INS-1E insulin secretion, at 10 µM, stronger effect = higher value
[6] = growth inhibition of GSK3B-pretreated HCT116 cells – cell-based, CellTiter-Glo, 0.2 to 20 µM (AID 1117336;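 active = compounds lowering colon cancer cell viability after pretreatment blocking the GSK3B kinase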); settings: HCT116 viability after GSK3B inhibitor, at 20 µM, stronger effect = higher value
[7] = inhibition of endothelial tube formation, primary screen, imaging, VEGF stimulated, CD31 staining, tube area, NPC library (AID 1117340;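 active = compound that reduces growth-factor-driven endothelial tube area in a mixed cell culture, no cutoff stated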); settings: VEGF-stimulated ADSC/ECFC co-culture, at 10 µM, stronger effect = higher value
[8] = GLP1 release stimulators, primary, NCI-H716, NPC library (AID 1117341;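 active = compound raises GLP1 secretion from the human gut endocrine cells, with no numeric limit stated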); settings: NCI-H716 cells, at 10 µM, stronger effect = higher value
[9] = HCT116 colon cancer cell growth inhibition, primary screen, CellTiter-Glo luminescence, NPC library (AID 1117342;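 active = compounds that lower survival of HCT116 colon cancer cells in the luminescence readout, no numeric limit stated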); settings: at 20 µM (top of the series)
[10] = reduced SW480 viability measured with CellTiter-Glo, NPC library, primary (AID 1117343;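 active = compounds that lower viability of the colon cancer cells in the luminescence readout, with no numeric limit stated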); settings: CellTiter-Glo luminescence; at 20 µM (top of the series)
[11] = NPC library primary testing for decreased DLD-1 cell viability via CellTiter-Glo (AID 1117346;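 active = compounds that lower survival of DLD-1 colon cancer cells in the luminescence readout, no cutoff given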); settings: DLD-1 viability, CellTiter-Glo luminescence; at 20 µM (top of the series)
[12] = target: 6-phosphogluconate dehydrogenase, decarboxylating (Homo sapiens) (UniProt P52209); assay: inhibition of human phosphogluconate dehydrogenase – biochemical, recombinant enzyme, NADPH absorbance, primary screen (AID 1159550;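 active = at least 20% inhibition of 6-phosphogluconate dehydrogenase activity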); settings: recombinant 6PGD, NADPH absorbance 341 nm; at 10 µM; stronger effect = higher value
[13] = EMT-state selective cytotoxicity in co-culture – imaging, PC-3E GFP, TEM4-18 mCherry, primary screen (AID 1345086;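 active = compounds killing one labelled cell type while sparing the other, by normalised counts and ratio limits, not self-fluorescent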;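 for all read-outs here: cells exposed to compound for 72 h before imaging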;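 for red/green cell ratio (normalised): normalised mesenchymal count divided by normalised epithelial count so high means epithelial killing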); settings: PC-3E GFP / TEM4-18 mCherry co-culture, imaging cell counts, at 1 µM; for red/green cell ratio (normalised): actives lie on both sides, counts scaled to control wells, 1 = unselective
[14] = MELAS cybrid and Rieske KO viability enhancers – cell-based, MELAS cybrids, Rieske KO mouse fibroblasts, CellTiter-Glo, primary screen (AID 1508586;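 active = mean z-score across replicates of 1.96 or higher in either the MELAS or the Rieske mutant cell line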;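 note: z relative to plate mean and SD of compound and empty wells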); settings: low glucose
[15] = target: NAD(+) hydrolase SARM1 (Homo sapiens) (UniProt Q6SZW1); assay: blocking NAD cleavage by SARM1 SAM-TIR – cell lysate, NAD-Glo luminescence (AID 1508614;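 active = compound whose remaining NAD level is above about 45 nM, limit read from the data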;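 note: higher remaining NAD means stronger inhibition of SARM1 NADase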); settings: SAM-TIR HEK293T lysate NADase, at 1 µM, stronger effect = higher value
[16] = target: Mitogen-activated protein kinase 7 (Homo sapiens) (UniProt Q13164); assay: Gal4-ERK5 driven luciferase induction – cell-based, HTS, primary screen (AID 1508626;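 active = luciferase signal above three times the same-plate solvent-only control wells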;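 note: luciferase driven by Gal4-ERK5 fusion binding five Gal4 sites before minimal TATA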); settings: HeLa Gal4-ERK5 transactivation, 18 h, at 5 µM, stronger effect = higher value
F380Y = assay: BK channel mutant inhibitors and activators – cell-based, U2OS BacMam, thallium flux, beta subunits, selectivity assay, profiling panel (AID 1259406); settings: U2OS BacMam BK variants, at 30 µM;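 note: initial slope of Thallos dye fluorescence rise after thallium is added; log ratio against the mean of 0.3% DMSO vehicle wells on the same plate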
F380Y/beta2Delta = assay: as above; settings: U2OS BacMam BK variants, at 30 µM
[17] = target: Calcium-activated potassium channel subunit alpha-1 (Homo sapiens) + Leucine-rich repeat-containing protein 26 (Homo sapiens) (UniProt Q12791+Q2I0M4); assay: as above; settings: U2OS BacMam BK variants, F380Y/Slo1WT/gamma1, at 30 µM
[18] = viability loss with induced miR-34 in A549 – imaging, A549 dox-inducible miR-34, nuclei and caspase counts, primary screen (AID 1347080;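 active = compounds whose cell count with miR-34 switched on is under 0.7 times the count with it off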); settings: A549 miR-34 inducible, Hoechst nuclei count, 48 h
[19] = measured here: epithelial PC-3E GFP cell survival
[20] = measured here: mesenchymal TEM4-18 mCherry cell survival
[21] = MELAS cybrid survival, CellTiter-Glo 48 h, stronger effect = higher value
[22] = Rieske KO mouse fibroblast survival, CellTiter-Glo 72 h
[23] = stronger effect = lower value, cell number ratio, induced over uninduced
[24] = measured here: relative caspase fold change +Dox/-Dox
[25] = measured here: total cells with miR-34 induction, stronger effect = lower value
[26] = measured here: total cells without miR-34 induction

Sequence of 6-phosphogluconate dehydrogenase, decarboxylating (Homo sapiens) (P52209 whole entry, looked up): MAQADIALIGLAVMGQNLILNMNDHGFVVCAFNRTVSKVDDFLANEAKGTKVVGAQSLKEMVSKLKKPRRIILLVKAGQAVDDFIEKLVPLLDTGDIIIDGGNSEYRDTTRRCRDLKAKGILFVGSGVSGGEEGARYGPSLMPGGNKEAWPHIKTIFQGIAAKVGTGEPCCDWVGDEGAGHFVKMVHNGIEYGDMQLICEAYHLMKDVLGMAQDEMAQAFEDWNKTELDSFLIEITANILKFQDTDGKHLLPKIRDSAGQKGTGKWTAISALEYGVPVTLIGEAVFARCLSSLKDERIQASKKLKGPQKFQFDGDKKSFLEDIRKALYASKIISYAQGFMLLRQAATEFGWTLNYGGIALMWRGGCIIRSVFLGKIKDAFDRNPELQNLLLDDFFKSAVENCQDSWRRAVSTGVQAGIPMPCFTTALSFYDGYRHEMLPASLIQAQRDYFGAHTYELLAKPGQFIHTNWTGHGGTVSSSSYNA
Sequence of NAD(+) hydrolase SARM1 (Homo sapiens) (Q6SZW1 whole entry, looked up, the tested form may be a part): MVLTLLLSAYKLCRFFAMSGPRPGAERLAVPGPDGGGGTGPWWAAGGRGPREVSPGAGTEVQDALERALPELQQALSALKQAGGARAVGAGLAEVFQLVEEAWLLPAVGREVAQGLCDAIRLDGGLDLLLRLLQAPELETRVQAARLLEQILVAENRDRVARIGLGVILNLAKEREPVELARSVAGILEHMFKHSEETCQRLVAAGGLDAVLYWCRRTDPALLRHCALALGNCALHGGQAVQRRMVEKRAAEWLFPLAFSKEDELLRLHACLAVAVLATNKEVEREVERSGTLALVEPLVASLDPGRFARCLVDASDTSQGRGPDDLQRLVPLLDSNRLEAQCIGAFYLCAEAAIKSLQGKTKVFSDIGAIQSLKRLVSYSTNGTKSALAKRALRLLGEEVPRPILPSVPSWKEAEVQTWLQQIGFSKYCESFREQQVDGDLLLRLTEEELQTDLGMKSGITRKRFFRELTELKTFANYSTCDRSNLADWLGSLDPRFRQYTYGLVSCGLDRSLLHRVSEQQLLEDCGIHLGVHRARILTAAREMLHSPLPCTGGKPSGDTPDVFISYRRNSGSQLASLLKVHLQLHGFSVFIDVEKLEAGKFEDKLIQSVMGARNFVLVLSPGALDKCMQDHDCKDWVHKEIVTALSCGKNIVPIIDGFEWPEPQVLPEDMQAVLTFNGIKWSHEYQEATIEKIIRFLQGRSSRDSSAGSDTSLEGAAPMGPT
Sequence of Calcium-activated potassium channel subunit alpha-1 (Homo sapiens) + Leucine-rich repeat-containing protein 26 (Homo sapiens) (Q2I0M4 whole entry, looked up, one chain of several): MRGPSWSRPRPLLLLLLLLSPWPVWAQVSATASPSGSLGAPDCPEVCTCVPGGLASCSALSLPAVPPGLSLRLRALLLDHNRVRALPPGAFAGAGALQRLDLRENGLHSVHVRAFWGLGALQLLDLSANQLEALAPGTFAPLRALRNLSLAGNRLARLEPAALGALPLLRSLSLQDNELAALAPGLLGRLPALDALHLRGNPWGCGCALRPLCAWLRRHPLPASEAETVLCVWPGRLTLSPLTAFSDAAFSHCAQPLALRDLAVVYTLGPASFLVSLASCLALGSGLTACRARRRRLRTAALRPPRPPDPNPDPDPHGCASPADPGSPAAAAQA
Sequence of Mitogen-activated protein kinase 7 (Homo sapiens) (Q13164 whole entry, looked up, the tested form may be a part): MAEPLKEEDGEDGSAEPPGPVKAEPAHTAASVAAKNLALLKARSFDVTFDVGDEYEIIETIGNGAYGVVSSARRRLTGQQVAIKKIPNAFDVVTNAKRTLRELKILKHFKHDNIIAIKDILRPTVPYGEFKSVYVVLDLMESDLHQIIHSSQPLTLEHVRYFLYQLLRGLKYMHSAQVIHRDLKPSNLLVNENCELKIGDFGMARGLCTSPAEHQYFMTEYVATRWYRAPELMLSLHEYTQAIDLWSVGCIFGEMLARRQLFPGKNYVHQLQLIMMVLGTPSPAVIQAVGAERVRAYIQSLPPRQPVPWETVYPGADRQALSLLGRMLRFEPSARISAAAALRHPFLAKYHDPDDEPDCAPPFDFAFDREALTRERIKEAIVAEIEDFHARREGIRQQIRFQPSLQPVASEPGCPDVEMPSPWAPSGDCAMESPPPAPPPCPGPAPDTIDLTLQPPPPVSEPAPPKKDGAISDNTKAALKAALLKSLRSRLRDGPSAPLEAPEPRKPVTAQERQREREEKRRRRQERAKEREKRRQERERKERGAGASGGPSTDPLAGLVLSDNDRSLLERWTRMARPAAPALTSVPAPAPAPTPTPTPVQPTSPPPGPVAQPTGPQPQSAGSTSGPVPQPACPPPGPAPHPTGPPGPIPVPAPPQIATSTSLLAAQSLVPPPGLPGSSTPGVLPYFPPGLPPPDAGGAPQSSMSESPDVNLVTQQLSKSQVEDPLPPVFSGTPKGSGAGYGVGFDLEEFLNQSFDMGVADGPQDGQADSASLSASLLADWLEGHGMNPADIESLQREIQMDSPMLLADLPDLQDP

Cc1cccc(Nc2ccccc2C(=O)O)c1C
0.4%: nuclear beta-catenin stimulation ([4]; stimulation, at 2 µM)
1.08: normalised cell number [13, 20]
inactive: inhibition [1] -5% | inhibition [2] 1.05% | fluorescence ratio [3] 0.91 | nuclear beta-catenin stimulation ([4]; at 10 µM) 0.8% | insulin secretion stimulation [5] -1.6% | viability decrease [6] -0.3% | tube area decrease [7] 18% | GLP1 secretion stimulation [8] -0.1% | inhibition of viability [9] -21% | viability decrease (inhibition) [10] 29.6% | viability decrease (inhibition) [11] 2.25% | inhibition [12] 17.3% | red/green cell ratio (normalised) [13] 0.92 | z-score [14, 21] -0.21 and 0.386 and -0.378 | remaining NAD [15] 10 nM | luciferase signal [16] 232 AU | log fold change Tl+ flux (F380Y) 0.0635
1.18: normalised cell number [13, 19]
-0.308 and -0.333 and -1.12: z-score [14, 22]
active: log fold change Tl+ flux (F380Y/beta2Delta) 0.111 | log fold change Tl+ flux [17] 0.101

Cc1onc(-c2ccccc2)c1-c1ccc(S(N)(=O)=O)cc1
1.6%: nuclear beta-catenin stimulation ([4]; stimulation, at 2 µM)
8880 and 8040: cell count [18, 25]
inactive: inhibition [1] -1.19% | inhibition [2] -2.41% | fluorescence ratio [3] 0.93 | nuclear beta-catenin stimulation ([4]; at 10 µM) 1.5% | insulin secretion stimulation [5] -0.9% | viability decrease [6] -37.3% | tube area decrease [7] 32.7% | GLP1 secretion stimulation [8] 4.8% | inhibition of viability [9] 33.5% | viability decrease (inhibition) [11] 32.5% | inhibition [12] -1.63% | fold change [18, 23] 0.904 and 0.903 | z-score [14, 21] -0.154 and 0.659 | luciferase signal [16] 64 AU | log fold change Tl+ flux (F380Y) 0.0649 | log fold change Tl+ flux (F380Y/beta2Delta) 0.0548 | log fold change Tl+ flux [17] 0.00659
active: viability decrease (inhibition) [10] 54%
-0.131 and 0.628: z-score [14, 22]
9820 and 8900: cell count [18, 26]
1.68 and 0.72: fold change [18, 24]

CCCN(CCC)S(=O)(=O)c1ccc(C(=O)O)cc1
1.12: normalised cell number [13, 20]
-0.203 and 0.258: z-score [14, 22]
inactive: inhibition [1] -3.18% | inhibition [2] -0.48% | fluorescence ratio [3] 0.94 | nuclear beta-catenin stimulation ([4]; at 10 µM) -1.3% | insulin secretion stimulation [5] 0.5% | viability decrease [6] -23.6% | tube area decrease [7] -14.2% | GLP1 secretion stimulation [8] -0.7% | inhibition of viability [9] 12.4% | viability decrease (inhibition) [10] 14.9% | viability decrease (inhibition) [11] -10.5% | inhibition [12] 0.15% | red/green cell ratio (normalised) [13] 1.43 | z-score [14, 21] -0.112 and 0.174 | remaining NAD [15] 10 nM | luciferase signal [16] 80 AU | log fold change Tl+ flux (F380Y) -0.012 | log fold change Tl+ flux (F380Y/beta2Delta) -0.000486 | log fold change Tl+ flux [17] 0.021
0.78: normalised cell number [13, 19]
-0.2%: nuclear beta-catenin stimulation ([4]; stimulation, at 2 µM)

CC(C)(C)NC[C@H](O)COc1nsnc1N1CCOCC1
inactive: inhibition [1] 0.45% | inhibition [2] 2.57% | fluorescence ratio [3] 0.98 | nuclear beta-catenin stimulation ([4]; at 10 µM) 2.1% | insulin secretion stimulation [5] 3.2% | viability decrease [6] 6.4% | tube area decrease [7] -8.3% | GLP1 secretion stimulation [8] 1.7% | inhibition of viability [9] -6.3% | viability decrease (inhibition) [10] -4.9% | viability decrease (inhibition) [11] -2.7% | inhibition [12] -2.5% | z-score [14, 21] 0.744 and 0.988 | remaining NAD [15] 10 nM | luciferase signal [16] 32 AU | log fold change Tl+ flux (F380Y) 0.0205 | log fold change Tl+ flux (F380Y/beta2Delta) 0.019 | log fold change Tl+ flux [17] 0.00124
0.265 and 0.0861: z-score [14, 22]
0.4%: nuclear beta-catenin stimulation ([4]; stimulation, at 2 µM)

C[C@]12C=CC(=O)C=C1CC[C@@H]1[C@@H]2C(=O)C[C@@]2(C)[C@H]1CC[C@]2(O)C(=O)CO
10300 and 7950 and 9680: cell count [18, 25]
inactive: inhibition [1] -0.45% | inhibition [2] -1.24% | fluorescence ratio [3] 0.95 | nuclear beta-catenin stimulation ([4]; at 10 µM) 0.6% | insulin secretion stimulation [5] -2.5% | viability decrease [6] -21.3% | tube area decrease [7] -13.7% | GLP1 secretion stimulation [8] 0.9% | inhibition of viability [9] -8.2% | viability decrease (inhibition) [10] -6.4% | viability decrease (inhibition) [11] -11.6% | inhibition [12] -6.11% | fold change [18, 23] 0.98 and 0.843 and 0.886 | z-score [14, 21] 0.134 and 0.541 | remaining NAD [15] 10 nM | luciferase signal [16] 28 AU | log fold change Tl+ flux (F380Y) 0.00715 | log fold change Tl+ flux (F380Y/beta2Delta) 0.0137 | log fold change Tl+ flux [17] -0.00874
1.65 and 0.777 and 1.15: fold change [18, 24]
0.8%: nuclear beta-catenin stimulation ([4]; stimulation, at 2 µM)
-0.259 and 0.148: z-score [14, 22]
10500 and 9420 and 10900: cell count [18, 26]

CC1=C(C(=O)O)N2C(=O)[C@@H](NC(=O)[C@H](N)c3ccccc3)[C@H]2SC1
inactive: inhibition [1] 8.32% | inhibition [2] 8.37% | fluorescence ratio [3] 0.97 | nuclear beta-catenin stimulation ([4]; at 10 µM) 3.8% | insulin secretion stimulation [5] -0.9% | viability decrease [6] 7.2% | tube area decrease [7] -2.6% | inhibition of viability [9] 24.3% | viability decrease (inhibition) [10] 44.6% | viability decrease (inhibition) [11] 11.8% | inhibition [12] 8.67% | fold change [18, 23] 0.846 | remaining NAD [15] 10 nM | luciferase signal [16] 40 AU | log fold change Tl+ flux (F380Y) -0.036 | log fold change Tl+ flux (F380Y/beta2Delta) -0.0767 | log fold change Tl+ flux [17] -0.0298
0.2%: nuclear beta-catenin stimulation ([4]; stimulation, at 2 µM)
10900: cell count [18, 26]
active: GLP1 secretion stimulation [8] 22.8%
1.36: fold change [18, 24]
9200: cell count [18, 25]
